Compound activity: PubChem BioAssay, University of Kansas High Throughput Screening Laboratory
Pf apPOL block: Pf-apPOL DNA polymerase inhibition; Recombinant Pf-apPOL, molecular beacon fluorescence, 1.5 h; inhibition, % at 10 µM; 210,000 compounds, 0.25% hits; AID 1794808
mHTT CaM bind: inhibitors of human mutant huntingtin-calmodulin interaction; P42858; AlphaScreen His-mHTT/GST-CaM binding, luminescence; inhibition, % at 15 µM; 190,000 compounds, 3.6% hits; AID 1671202
Target sequence (P42858 whole entry, looked up, change not shown): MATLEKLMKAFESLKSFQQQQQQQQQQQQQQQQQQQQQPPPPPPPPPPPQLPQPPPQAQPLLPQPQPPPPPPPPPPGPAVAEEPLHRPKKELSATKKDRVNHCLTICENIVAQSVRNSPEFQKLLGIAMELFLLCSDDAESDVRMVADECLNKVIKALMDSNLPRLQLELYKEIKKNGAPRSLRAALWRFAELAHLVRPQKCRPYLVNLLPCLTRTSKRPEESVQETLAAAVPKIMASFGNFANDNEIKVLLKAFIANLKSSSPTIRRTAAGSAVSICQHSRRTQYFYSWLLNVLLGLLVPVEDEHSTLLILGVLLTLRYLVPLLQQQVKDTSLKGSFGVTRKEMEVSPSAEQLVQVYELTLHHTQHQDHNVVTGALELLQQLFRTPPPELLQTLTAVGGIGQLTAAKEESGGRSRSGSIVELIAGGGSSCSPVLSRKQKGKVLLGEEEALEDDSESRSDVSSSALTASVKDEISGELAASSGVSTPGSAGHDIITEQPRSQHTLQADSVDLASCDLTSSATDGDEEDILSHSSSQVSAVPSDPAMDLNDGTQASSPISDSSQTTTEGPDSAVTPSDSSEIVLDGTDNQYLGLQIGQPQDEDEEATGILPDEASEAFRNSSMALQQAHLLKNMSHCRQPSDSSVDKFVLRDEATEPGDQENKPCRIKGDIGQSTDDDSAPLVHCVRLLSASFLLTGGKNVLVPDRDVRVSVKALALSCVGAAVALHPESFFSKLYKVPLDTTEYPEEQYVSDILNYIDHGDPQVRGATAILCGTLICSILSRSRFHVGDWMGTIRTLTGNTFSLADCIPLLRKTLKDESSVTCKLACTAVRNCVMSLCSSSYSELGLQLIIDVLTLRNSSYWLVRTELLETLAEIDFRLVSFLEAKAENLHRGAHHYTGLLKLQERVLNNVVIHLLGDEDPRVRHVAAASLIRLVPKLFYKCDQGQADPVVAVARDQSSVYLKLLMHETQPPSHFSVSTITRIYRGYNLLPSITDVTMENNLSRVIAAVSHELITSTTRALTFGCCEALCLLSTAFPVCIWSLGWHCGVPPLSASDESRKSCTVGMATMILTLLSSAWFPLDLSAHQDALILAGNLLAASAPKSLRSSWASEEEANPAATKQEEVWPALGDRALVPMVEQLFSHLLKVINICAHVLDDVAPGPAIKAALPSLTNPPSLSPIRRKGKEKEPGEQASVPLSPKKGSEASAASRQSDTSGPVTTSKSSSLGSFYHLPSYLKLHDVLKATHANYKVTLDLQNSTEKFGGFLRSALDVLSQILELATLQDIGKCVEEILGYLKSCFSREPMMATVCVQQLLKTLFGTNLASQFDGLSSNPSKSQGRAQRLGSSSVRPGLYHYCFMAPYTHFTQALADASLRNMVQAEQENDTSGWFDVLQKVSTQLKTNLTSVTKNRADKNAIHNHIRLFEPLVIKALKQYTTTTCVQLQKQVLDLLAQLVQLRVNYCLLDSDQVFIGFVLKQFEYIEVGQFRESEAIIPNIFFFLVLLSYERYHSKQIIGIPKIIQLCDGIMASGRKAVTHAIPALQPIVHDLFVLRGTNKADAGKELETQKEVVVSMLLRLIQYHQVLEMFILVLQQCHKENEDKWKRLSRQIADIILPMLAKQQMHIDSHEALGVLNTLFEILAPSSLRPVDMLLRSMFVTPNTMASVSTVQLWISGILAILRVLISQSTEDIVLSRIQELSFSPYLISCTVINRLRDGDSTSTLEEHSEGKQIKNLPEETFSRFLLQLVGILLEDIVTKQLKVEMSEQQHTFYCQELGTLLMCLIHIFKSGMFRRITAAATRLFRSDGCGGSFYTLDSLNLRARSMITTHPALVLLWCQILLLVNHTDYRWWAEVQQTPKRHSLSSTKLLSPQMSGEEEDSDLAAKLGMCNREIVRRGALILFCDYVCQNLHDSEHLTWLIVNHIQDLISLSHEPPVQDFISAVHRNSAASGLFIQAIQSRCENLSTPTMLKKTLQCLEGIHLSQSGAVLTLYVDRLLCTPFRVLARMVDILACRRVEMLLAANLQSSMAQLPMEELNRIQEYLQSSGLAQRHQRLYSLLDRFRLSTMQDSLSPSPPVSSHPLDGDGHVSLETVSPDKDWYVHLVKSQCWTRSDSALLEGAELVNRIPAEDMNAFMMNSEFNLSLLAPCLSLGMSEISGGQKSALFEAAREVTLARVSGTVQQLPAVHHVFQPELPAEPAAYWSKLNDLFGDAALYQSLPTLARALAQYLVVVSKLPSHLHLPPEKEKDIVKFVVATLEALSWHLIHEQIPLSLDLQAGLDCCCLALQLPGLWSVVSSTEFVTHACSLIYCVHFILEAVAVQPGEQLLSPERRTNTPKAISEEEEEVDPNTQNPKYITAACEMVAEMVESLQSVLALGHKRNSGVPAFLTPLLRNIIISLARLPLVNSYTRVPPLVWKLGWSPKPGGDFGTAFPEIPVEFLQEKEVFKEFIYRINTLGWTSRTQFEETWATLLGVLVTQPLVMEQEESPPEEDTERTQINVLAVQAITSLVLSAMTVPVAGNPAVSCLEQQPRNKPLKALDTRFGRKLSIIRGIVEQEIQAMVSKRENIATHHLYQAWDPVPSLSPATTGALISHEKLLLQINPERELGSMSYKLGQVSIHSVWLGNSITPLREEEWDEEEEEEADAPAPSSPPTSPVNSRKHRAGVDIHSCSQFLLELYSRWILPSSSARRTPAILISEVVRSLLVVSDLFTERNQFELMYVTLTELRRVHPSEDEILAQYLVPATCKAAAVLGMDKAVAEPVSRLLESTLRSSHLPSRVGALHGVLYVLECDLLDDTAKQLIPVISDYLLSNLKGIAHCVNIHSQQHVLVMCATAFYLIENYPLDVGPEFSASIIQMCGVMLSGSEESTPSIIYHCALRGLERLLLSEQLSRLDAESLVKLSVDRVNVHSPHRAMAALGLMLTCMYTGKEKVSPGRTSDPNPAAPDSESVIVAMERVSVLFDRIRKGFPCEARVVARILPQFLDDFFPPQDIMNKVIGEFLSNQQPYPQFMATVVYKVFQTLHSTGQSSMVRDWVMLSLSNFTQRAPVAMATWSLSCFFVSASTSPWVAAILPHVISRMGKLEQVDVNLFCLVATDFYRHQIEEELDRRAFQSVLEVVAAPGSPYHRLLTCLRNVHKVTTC
Hits are given with their value; 0 = inactive; - = no result shown. Only some compounds are listed: those with a hit (about 3.6% of all), similar ones and a draw of the others. Cut-off read from the data, not from the text of the source: active = inhibition above about 50%; inactive = the rest.

SMILES	Pf apPOL block	mHTT CaM bind
CCN1CCC2(CC1)N=C(c1ccc3c(c1)OCO3)CC(c1cc(Cl)ccc1O)N2 (configuration not stated)	0	0
COC(=O)c1[nH]c2c(c1C)C(=O)CC(C)(C)C2	-	0
Cc1ccccc1-n1c(CCC(=O)O)ccc1-c1cccs1	0	0
O=[N+]([O-])c1ccc(N2N=C(c3ccccc3)CC2c2ccccc2O)cc1 (configuration not stated)	0	99
O=C(N1CCCC1c1nc(-c2ccccc2)n[nH]1)C1(c2ccccc2)CC1 (configuration not stated)	0	0
O=C(CC1CC1)NC1CCc2[nH]c3ccc(Cl)cc3c2C1 (configuration not stated)	0	88
COc1ccc(Cl)cc1NC(=O)C1CCN(c2nccc3sccc23)CC1	0	100
O=C(Nc1ccc2c(c1)OCCO2)N1CCCn2nc(-c3cccc(Cl)c3)cc2C1	0	0
NC(=O)C(=O)Nc1nc(-c2ccccc2)cs1	0	0
COc1ccccc1NS(=O)(=O)c1ccc2[nH]c3c(c2c1)CCCC3	0	81
Cc1nc(OCC(=O)Nc2ccc(Cl)c(C(F)(F)F)c2)c2ccccc2n1	0	0
COc1ccc(C2C(=C(O)c3ccc(F)cc3)C(=O)C(=O)N2CCN2CCOCC2)cc1OC (configuration not stated)	0	0
O=C(Nc1nnc2ccccn12)c1ccccc1C(F)(F)F	0	0
COc1cc(OC)cc(C(C)(C)OC(=O)NC(Cc2ccccc2)C(=O)O)c1 (configuration not stated)	0	-
COc1ccc(-c2n[nH]c3c2C(c2ccc(OC)c(OC)c2)N(c2ccccc2)C3=O)cc1 (configuration not stated)	0	0
CCn1ccc2oc(C)c(C(=O)N3CCC(Cc4ccccc4)CC3)c2c1=O	0	93
CN(Cc1ccccc1)C(=O)c1cc2n(n1)C(C(F)(F)F)CC(c1ccccc1)N2 (configuration not stated)	0	53.0
NC(=O)c1cc(Br)cc2c3c([nH]c12)CCCC3	0	62.5
CCCCSc1nc2c(c(C(F)(F)F)c1C#N)CC(C)CC2 (configuration not stated)	-	0
Oc1ccc(/C=C/c2ccc3cccc(O)c3n2)cc1Br	0	62.0
CCCC(O)=C1C(=O)CC(C)(C)CC1=Nc1ccc(OC)cc1	0	0
Cc1ccccc1N=C1Nc2ccccc2N[C@]12C[C@H]1CCCC(=O)N3CC[C@@H](C2)[C@@H]13	0	0
CCc1ccc(-n2nc3ccc(N)cc3n2)cc1	0	0
CC(C(=O)O)N1C(=O)C(=CC=Cc2ccco2)SC1=S (configuration not stated)	91	0
Cc1cc(C)n(-c2ccc(=O)n(CC(=O)Nc3ccc4sc(C)nc4c3)n2)n1	0	0
SMILES	Pf apPOL block	mHTT CaM bind
COc1cccc(CN2CCc3c([nH]c4ccccc34)C2)c1OC	0	0
COc1ccc(Cl)cc1NC(=O)C1CCN(c2nccc(C)n2)CC1	0	0
CCOC(=O)N1CCC2(CC1)N=C(c1ccc(F)cc1)CC(c1cc(Cl)ccc1O)N2 (configuration not stated)	0	0
CCc1ccc(C2=C/C(=C/c3ccc(C)c(OC)c3)C(=O)O2)cc1	0	0
O=C(CSc1cn(Cc2ccc(F)cc2)c2ccccc12)N1CCCC1	0	0
CCC(C(=O)NNC(=O)c1cc(OC)c(OC)c(OC)c1)c1ccccc1 (configuration not stated)	0	-
COc1ccc(CNC(=O)C2(C)Oc3cccnc3NC2=O)cc1 (configuration not stated)	0	0
Cc1ccnc(NC(c2cccc(O)c2)c2ccc3ccc(C)nc3c2O)c1 (configuration not stated)	0	93
Cc1c(C(=O)NCc2ccccc2)oc2ccc(S(=O)(=O)N3CCCCCC3)cc12	0	0
CC(=O)N(C1=C(N2CCCCC2)C(=O)c2ccccc2C1=O)c1cccc(F)c1	0	0
Cc1ccc(F)cc1NC(=O)Cn1[nH]c2c(cnc3ccc(F)cc32)c1=O	0	95
CC12CC3CC(C)(C1)CC(c1ccc(O)cc1)(C3)C2	0	64.9
Cc1cccc(CNC(=O)c2nn(C)c3c2CN(C(=O)C2CCC2)CC3)c1	0	0
CC12CCC3c4ccc(O)cc4CCC3C1CC(=Cc1ccccc1)C2O (configuration not stated)	0	97.2
COC(=O)C1=C(N)Oc2c(oc(CO)cc2=O)C1c1ccc(Cl)cc1 (configuration not stated)	0	0
COc1ccccc1CCNC(=O)CN(C)c1nc2ccccc2s1	0	0
Cc1csc(NC(=O)c2ccc(N3CCCC3)nn2)n1	0	72
CS(=O)(=O)N(CC(=O)NC1CC2CCC1C2)c1cc(C(F)(F)F)ccc1Cl (configuration not stated)	0	0
CCOc1ccccc1OCCCOc1ccccc1C(C)=O	0	0
Cc1cc(Br)ccc1NC(=O)C1CCN(c2cc(=O)n(C)c(=O)n2C)CC1	0	0
CCCn1cc2c3c(cccc31)CN(C(=O)c1ccc(F)cc1)CC2	0	94
O=c1c2ccccc2c(-c2ccc(Cl)cc2)nn1CN1CCOCC1	0	-
Nc1c(S(=O)(=O)O)cc(Nc2ccccc2)c2c1C(=O)c1ccccc1C2=O	0	98
Cc1ccccc1N1CCN(C(=O)c2sc(Nc3ccc(F)cn3)nc2C)CC1	0	100
COc1ccc(/C=C2\C(C)=C(C#N)c3nc(N)c(C#N)c(C)c32)cc1OC	0	0
SMILES	Pf apPOL block	mHTT CaM bind
CC(=O)c1sc2nc(-c3ccc(C)cc3)c(C)cc2c1N	0	0
O=C(c1cc(F)c(F)cc1Cl)N1CCN(c2ccc([N+](=O)[O-])c(N3CCCC3)c2)CC1	0	0
Cc1cccc(C)c1NC(=O)C1(N(C)C(=O)/C=C/c2ccc3c(c2)OCO3)CCCCC1	0	0
O=c1ccc(-c2noc(-c3ccc(F)cc3)n2)c[nH]1	0	0
O=C(Nc1ccncc1)c1c(O)c2cccc3c2n(c1=O)CC3	0	0
CCC(=O)NC1CCc2[nH]c3ccc(C)cc3c2C1 (configuration not stated)	0	0
CCCCC1=NN(C(=O)COc2ccc(Cl)c(C)c2)C(O)(C(F)(F)F)C1 (configuration not stated)	0	100
Cn1c(=O)cc2c3c(c(Br)ccc31)C(=O)c1ccccc1-2	0	0
O=[N+]([O-])c1ccc(N2CCOCC2)nc1	0	0
CCC(C)NC(=O)C1CCN(c2cc(C)ccc2C)C1=O (configuration not stated)	0	0
Cc1cccc(C(=O)N2CCN(C(=O)c3cccc(C)c3)CC2)c1	0	0
COc1ccc2nc(C(=O)NCc3ccc(Br)cc3)cn2n1	0	0
CCC(=O)N1CCc2c(c(C(=O)NCc3cccc(C)c3)nn2C)C1	0	0
Cc1cc(C(c2ccccc2)c2cc(C)c(N)c(C)c2)cc(C)c1N	0	80
O=C1CN(C(=O)c2ccccc2C(F)(F)F)C(c2ccccc2)c2cc(Cl)ccc2N1 (configuration not stated)	0	0
O=[N+]([O-])c1ccc(C2CNC(c3ccccc3)O2)cc1 (configuration not stated)	0	0
CCOc1ccc(NS(=O)(=O)c2ccc3[nH]c4c(c3c2)CCCCC4)cc1	0	94
CCCC(=O)Nc1nc(-c2ccccc2)cs1	0	0
O=C(Cc1csc(NC(=O)c2cnccn2)n1)Nc1nc2ccccc2s1	0	80
Cc1cccc(CNC(=O)c2nn(C)c3c2CN(C(=O)COc2ccc(F)cc2)CC3)c1	0	63.2
